Reference: PubChem BioAssay AID602376 (Johns Hopkins Ion Channel Center, 2012)
Measured potencies and affinities stand elsewhere. Records with an inconclusive call do not appear. Activity calls are given as the source filed them.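 The calls were made as follows: active = raises choline transporter activity at one or more tested doses and gives a fitted dose-response curve; inconclusive = no clear call, values can overlap the other calls; inactive = no choline transporter activation at any dose, or no curve.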

Target: High affinity choline transporter 1 (Homo sapiens) (UniProt Q9GZV3)
Sequence (Q9GZV3 whole entry, looked up): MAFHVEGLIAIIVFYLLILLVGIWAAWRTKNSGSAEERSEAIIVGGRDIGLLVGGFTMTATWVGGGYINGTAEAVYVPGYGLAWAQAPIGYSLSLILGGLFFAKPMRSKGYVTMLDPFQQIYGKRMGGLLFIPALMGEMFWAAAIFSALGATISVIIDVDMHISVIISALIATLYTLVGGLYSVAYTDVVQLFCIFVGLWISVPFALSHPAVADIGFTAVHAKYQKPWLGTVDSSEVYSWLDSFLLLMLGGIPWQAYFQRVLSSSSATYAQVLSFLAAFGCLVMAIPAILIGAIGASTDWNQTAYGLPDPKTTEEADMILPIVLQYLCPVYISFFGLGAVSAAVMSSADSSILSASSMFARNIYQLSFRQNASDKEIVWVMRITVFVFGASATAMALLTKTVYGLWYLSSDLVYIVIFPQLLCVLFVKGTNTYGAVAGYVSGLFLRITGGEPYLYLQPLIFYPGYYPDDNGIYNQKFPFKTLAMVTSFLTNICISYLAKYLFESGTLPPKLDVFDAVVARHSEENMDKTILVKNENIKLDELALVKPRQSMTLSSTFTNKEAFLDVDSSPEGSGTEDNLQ
Test: human choline transporter potentiators, potency – cell-based, 10-point CRC, membrane potential dye, dose response (AID 602376)
Conditions: HEK293-CHT, choline-induced membrane potential dye, cells express CHT LV-AA mutant; series mostly up to 67 µM; percent activation: at the top concentration

Q: With CCCOC(=O)c1ccc(-[n+]2c(-c3ccccc3)cc(-c3ccccc3)cc2-c2ccccc2)cc1 as the compound, how does the “percent activation” value read?
A: Its value is 105% (inactive).

Q: Which “percent activation” value does the source give for COc1ccc(C2NCc3ccc4c(c3-n3cccc32)OCO4)cc1O (stereo not drawn) here?
A: Its value is 112% (inactive).

Q: How did the “percent activation” value turn out when CCCCCn1c(=O)c(C(=O)NCc2ccncc2)c(O)c2ccccc21 was run?
A: The value was 78.3% (inactive).
